Source: PubChem BioAssay AID2588 (National Center for Advancing Translational Sciences (NCATS), 2010)
Results filed as inconclusive are left out. The source made the active and inactive calls. Calls follow the shape of the dose curve; as a rule, active = well fitted inhibition curve with a large enough effect; inconclusive = small, poorly fitted or top-dose-only effect, or effect the other way; inactive = flat fitted curve, though single readings scatter.

molecular target: Lysosomal acid glucosylceramidase (Homo sapiens) (UniProt P04062); test: qHTS Assay for Inhibitors and Activators of N370S glucocerebrosidase as a Potential Chaperone Treatment of Gaucher Disease: Activity in Non-Mutant Spleen Homogenate Using a Red Fluorescent Substrate; conditions: red fluorogenic substrate GCase activity; series mostly up to 50.2 µM
Sequence (P04062 whole entry, looked up): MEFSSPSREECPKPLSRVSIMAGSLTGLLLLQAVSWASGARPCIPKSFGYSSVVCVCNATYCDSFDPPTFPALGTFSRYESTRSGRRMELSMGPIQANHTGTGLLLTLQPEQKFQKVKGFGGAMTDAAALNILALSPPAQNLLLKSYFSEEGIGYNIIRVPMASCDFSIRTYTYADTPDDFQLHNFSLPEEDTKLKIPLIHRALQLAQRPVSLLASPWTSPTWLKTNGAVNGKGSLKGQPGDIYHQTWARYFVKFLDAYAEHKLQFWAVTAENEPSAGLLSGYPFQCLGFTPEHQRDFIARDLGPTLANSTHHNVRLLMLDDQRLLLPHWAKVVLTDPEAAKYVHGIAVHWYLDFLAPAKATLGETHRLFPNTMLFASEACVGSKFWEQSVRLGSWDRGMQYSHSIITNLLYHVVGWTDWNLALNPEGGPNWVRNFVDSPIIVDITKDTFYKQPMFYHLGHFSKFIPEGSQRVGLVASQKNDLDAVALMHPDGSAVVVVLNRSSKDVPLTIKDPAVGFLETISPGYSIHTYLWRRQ
From the text: NIH Chemical Genomics Center [NCGC]
NIH Molecular Libraries Probe Production Centers Network [MLPCN]
Assay Submitter (PI): Wei Zheng
Glucocerebrosidase (GC) catalyzes the hydrolysis of beta-glucocerebroside to glucose and ceramide in lysosomes. Mutations in the glucocerebrosidase gene result in Gaucher disease, an autosomal recessive lysosomal storage disorder. Many of the mutations encountered in patients with Gaucher disease are missense alterations that may cause misfolding, decreased stability and/or mistrafficking of this lysosomal protein. […] These inhibitors include iminosugar analogs and three non-iminosugar inhibitors identified from a previous HTS of 62,000 compounds with the wild type recombinant enzyme. However, the enhancement of enzyme activity by the chaperone action of an enzyme inhibitor must be balanced against the direct inhibition of the enzyme. An enzyme activator could also function as a chaperone by binding to the enzyme and helping to correct its misfolding and mistrafficking. While activators for GC have not yet been identified, they may have better therapeutic potential than inhibitors. Therefore the discovery and development of chemical activators may provide a new strategy for the chaperone therapy.
We have optimized a new assay using N370S mutant GC derived from the spleen of a Gaucher patient. […] In addition, the MLPCN compound library has expanded, which increases the chance of finding new and better probes.
This confirmation assay tests for compound activity in spleen homogenate containing wildtype enzyme using an alternate resorufin-based substrate.
NCGC Assay Protocol Summary:
This is a fluorogenic enzyme assay with resorufin-beta-D-glucopyranoside as the substrate and wildtype glucocerebrosidase from human spleen homogenate as the enzyme preparation. Upon the hydrolysis of this fluorogenic substrate, the resulting product, […] which can be detected by a standard fluorescence plate reader. Data were normalized to the controls for basal activity (without enzyme) and 100% activity (with enzyme). The AC50 values were determined from concentration-response data modeled with the standard Hill equation.
Assay buffer: 50 mM citric acid (titrated with potassium phosphate to pH 5.0), 100 mM potassium chloride, 10 mM sodium chloride, 1 mM magnesium chloride, 0.01% Tween-20.
1536-well assay protocol:
(1) Add 2 ul/well of spleen homogenate (27 ug final)
(2) Add 23 nL compounds in DMSO solution. The final titration was 0.5 nM to 58 uM.
(3) Add 2 ul of substrate (1 mM final)
(4) Incubate at 37C for 40 min.
(5) Add 2 ul stop solution (1M NaOH and 1M Glycine mixture, pH 10)
(6) Detect the assay plate in a ViewLux plate reader (PerkinElmer) with Ex=365 nm and Em=440nm.
Keywords: Glucocerebrosidase, beta-glucosidase, Gaucher Disease, pharmacological chaperone, chaperone therapy, high throughput screening, glucocerebrosidase inhibitor, MLSMR, MLSCN, NIH Roadmap, qHTS and NCGC

How did the Potency turn out when `N#Cc1ccccc1S(=O)(=O)N1CCN(c2nc(-c3cccs3)nc3ccccc23)CC1` was run?
Its Potency is 1120 nM (active).

For `O=S(=O)(c1cccc(Br)c1)N1CCN(c2nc(-c3cccs3)nc3ccccc23)CC1`, which Potency is on record?
Its Potency is 1410 nM (active).

`S=C(NCCCc1cnc[nH]1)NCCCN(Cc1ccc(Cl)c(Cl)c1)c1ccc(Br)cn1` was tested. Which Potency did it give?
The Potency was 1000 nM (active).

With `O=S(=O)(c1ccc2c(c1)OCCO2)N1CCN(c2nc(-c3ccccc3)nc3ccccc23)CC1` as the molecule, how does the Potency read?
The Potency was 4470 nM (active).

`Cc1cc(C)cc(N(CC(=O)NC2CCCCCC2)S(=O)(=O)c2c(C)[nH]c(=O)[nH]c2=O)c1` was tested. Which Potency did it give?
Its Potency is 631 nM (active).

For `CC(=O)Nc1ccc(NC(=O)COc2ccccc2C(=O)Nc2cccc(Cl)c2Cl)cc1`, which Potency is on record?
The Potency was “inactive”.

How did the Potency turn out when `Cc1cc(N2CCOCC2)nc2ccc(NC(=O)CCC(=O)NC3CCCCC3)cc12` was run?
The Potency was “inactive”.

With `O=S(=O)(c1ccc(OC(F)(F)F)cc1)N1CCN(c2nc(-c3cccs3)nc3ccccc23)CC1` as the molecule, how does the Potency read?
The Potency was 3980 nM (active).

Which Potency does the source give for `O=C(Nc1cc(Br)ccc1O)c1cnn2c(C(F)F)cc(C3CC3)nc12` here?
Its Potency is “inactive”.

Which Potency does the source give for `O=S(=O)(c1ccccc1Cl)N1CCN(c2nc(-c3cccs3)nc3ccccc23)CC1` here?
The Potency was 794 nM (active).

With `Cc1cc(C)n2ncc(C(=O)Nc3ccc(Cl)c(Cl)c3)c2n1` as the molecule, how does the Potency read?
The Potency was “inactive”.

For `O=[N+]([O-])c1ccccc1S(=O)(=O)N1CCN(c2nc(-c3ccccc3)nc3ccccc23)CC1`, which Potency is on record?
Its Potency is 4470 nM (active).

For `Clc1ccccc1-c1nccc(NCc2ccccc2)n1`, which Potency is on record?
Its Potency is 3980 nM (active).

`O=S(=O)(c1ccccc1C(F)(F)F)N1CCN(c2nc(-c3cccs3)nc3ccccc23)CC1` was tested. Which Potency did it give?
Its Potency is 224 nM (active).

For `COc1ccccc1NC(=O)COc1ccccc1C(=O)Nc1ccccc1`, which Potency is on record?
The Potency was “inactive”.

`O=S(=O)(c1ccc(Cl)cc1)N1CCN(c2nc(-c3ccc(Cl)cc3)nc3ccccc23)CC1` was tested. Which Potency did it give?
Its Potency is “inactive”.

How did the Potency turn out when `CC(C)(C)C(=O)OCCNc1nc(-c2ccccc2)nc2ccccc12` was run?
Its Potency is 2240 nM (active).

How did the Potency turn out when `O=S(=O)(c1ccc2c(c1)OCCO2)N1CCN(c2nc(-c3cccs3)nc3ccccc23)CC1` was run?
Its Potency is 141 nM (active).

Which Potency does the source give for `O=C(Nc1ccccc1)c1ccc(NS(=O)(=O)c2ccccc2)cc1` here?
The Potency was “inactive”.

How did the Potency turn out when `Cc1cc(N2CCOCC2)nc2ccc(NC(=O)C3CCC(C)CC3)cc12` (stereo not given) was run?
The Potency was 2820 nM (active).

With `O=S(=O)(c1ccc(Cl)cc1)N1CCN(c2nc(-c3ccc(F)cc3)nc3cc(Cl)ccc23)CC1` as the molecule, how does the Potency read?
Its Potency is “inactive”.

For `COc1ccc(S(=O)(=O)N2CCN(c3nc(-c4cccs4)nc4ccccc34)CC2)cc1OC`, which Potency is on record?
Its Potency is 224 nM (active).

`CC1(C)CC(=O)C2=C(C1)c1c(ccc3ccccc13)NC2c1ccc(Br)o1` (stereo not given) was tested. Which Potency did it give?
The Potency was “inactive”.

`O=S(=O)(c1ccc2c(c1)CCCC2)N1CCN(c2nc(-c3cccs3)nc3ccccc23)CC1` was tested. Which Potency did it give?
Its Potency is 282 nM (active).

With `O=S(=O)(c1ccc(Br)cc1)N1CCN(c2nc(-c3cccs3)nc3ccccc23)CC1` as the molecule, how does the Potency read?
The Potency was 794 nM (active).

Which Potency does the source give for `O=S(=O)(c1ccccc1)N1CCN(c2nc(-c3ccc(F)cc3)nc3cc(Cl)ccc23)CC1` here?
Its Potency is “inactive”.

`O=S(=O)(c1ccc(F)cc1)N1CCN(c2nc(-c3cccs3)nc3cc(Cl)ccc23)CC1` was tested. Which Potency did it give?
The Potency was “inactive”.

Which Potency does the source give for `O=S(=O)(c1ccc(Cl)cc1)N1CCN(c2nc(-c3cccc(Br)c3)nc3ccccc23)CC1` here?
The Potency was “inactive”.

With `COc1cc(OC)cc(C(=O)N[C@H](C(=O)OCC(=O)Nc2cccc(F)c2)C(C)C)c1` as the molecule, how does the Potency read?
The Potency was “inactive”.

For `O=S(=O)(c1ccc(F)cc1)N1CCN(c2nc(-c3ccccc3)nc3cc(Cl)ccc23)CC1`, which Potency is on record?
The Potency was “inactive”.

With `Cc1ccc(NC(=O)COc2ccccc2C(=O)Nc2ccccc2)cc1Cl` as the molecule, how does the Potency read?
The Potency was “inactive”.

`CCC(C)NC(=O)COC(=O)c1ccccc1OCC(=O)Nc1ccc(Br)cc1` (stereo not given) was tested. Which Potency did it give?
The Potency was “inactive”.

For `O=C(COc1ccccc1[N+](=O)[O-])Nc1ccc(Br)cc1`, which Potency is on record?
The Potency was “inactive”.

How did the Potency turn out when `COc1ccc(S(=O)(=O)N2CCN(c3nc(-c4ccccc4)nc4ccccc34)CC2)cc1` was run?
The Potency was 2510 nM (active).

With `COc1ccc(S(=O)(=O)N2CCN(c3nc(-c4cccs4)nc4ccccc34)CC2)cc1` as the molecule, how does the Potency read?
The Potency was 355 nM (active).

For `O=S(=O)(c1ccccc1F)N1CCN(c2nc(-c3cccs3)nc3ccccc23)CC1`, which Potency is on record?
Its Potency is 501 nM (active).

`O=S(=O)(c1ccccc1C(F)(F)F)N1CCN(c2nc(-c3ccccc3)nc3ccccc23)CC1` was tested. Which Potency did it give?
Its Potency is 1000 nM (active).

With `O=[N+]([O-])c1ccc(S(=O)(=O)N2CCN(c3nc(-c4cccs4)nc4ccccc34)CC2)cc1` as the molecule, how does the Potency read?
Its Potency is 1120 nM (active).

How did the Potency turn out when `O=S(=O)(c1cccc(C(F)(F)F)c1)N1CCN(c2nc(-c3cccs3)nc3cc(Cl)ccc23)CC1` was run?
The Potency was “inactive”.

For `O=S(=O)(c1ccc(F)cc1)N1CCN(c2nc(-c3cccc(Br)c3)nc3ccccc23)CC1`, which Potency is on record?
Its Potency is “inactive”.
